In ChEMBL document CHEMBL5606460, “ASAP - DENV-2 NS2B-NS3 protease fluorescence single point” (2024):
In all, about 2,000 compounds went through this assay and about 110 (5.5%) showed an effect of 50% or more. The list comes from a sample in which strong results are over-represented; it also holds similar structures and randomly drawn compounds.

Target: Genome polyprotein (dengue virus type 2) (UniProt P29990)
[1] = Thailand/16681/1984, Concentration 25.0 uM, Number of replicates 1.0

Question: Which results are given for CNC(=O)c1ccccc1NS(=O)(=O)c1ccc(Oc2ccccc2Cl)cc1?
Answer: inhibition (Thailand/16681/1984, Concentration 49.5 uM, Number of replicates 2.0, Standard deviation 0.8338499147497574 %): 0.494%; inhibition (Thailand/16681/1984, Concentration 99.01 uM, Number of replicates 2.0, Standard deviation 3.066215993073902 %): -2.05%; inhibition (Thailand/16681/1984, Concentration 198.0 uM, Number of replicates 2.0, Standard deviation 2.7475277663160753 %): -6.31%

Question: With O=S(=O)(Nc1ccccc1)c1ccc(Oc2ccccc2Cl)cc1 as the compound, how does the inhibition (Thailand/16681/1984, Concentration 49.5 uM, Number of replicates 2.0, Standard deviation 1.8105423163556815 %) read?
Answer: 1.05%

Question: And the inhibition (Thailand/16681/1984, Concentration 99.01 uM, Number of replicates 2.0, Standard deviation 1.556829309720985 %)?
Answer: 2.93%

Question: And the inhibition (Thailand/16681/1984, Concentration 198.0 uM, Number of replicates 2.0, Standard deviation 1.335088080503107 %)?
Answer: 5.83%

Question: Which results are given for CNC(=O)[C@H]1CCCN1S(=O)(=O)c1ccc(Oc2ccccc2Cl)cc1?
Answer: inhibition (Thailand/16681/1984, Concentration 49.5 uM, Number of replicates 2.0, Standard deviation 0.43290983719310167 %): -4.62%; inhibition (Thailand/16681/1984, Concentration 99.01 uM, Number of replicates 2.0, Standard deviation 1.120416310773355 %): -4.38%; inhibition (Thailand/16681/1984, Concentration 198.0 uM, Number of replicates 2.0, Standard deviation 0.24124704358981106 %): -3.59%

Question: With Cc1nc(C2CCN(C(=O)c3ccn([C@H]4CCCNC4)n3)CC2)n[nH]1 as the compound, how does the inhibition (Thailand/16681/1984, Concentration 49.5 uM, Number of replicates 2.0, Standard deviation 0.8219326667939915 %) read?
Answer: -4.42%

Question: And the inhibition (Thailand/16681/1984, Concentration 99.01 uM, Number of replicates 2.0, Standard deviation 0.15240671313806178 %)?
Answer: -3.84%

Question: What about the inhibition (Thailand/16681/1984, Concentration 198.0 uM, Number of replicates 2.0, Standard deviation 2.223365450237249 %) of the same compound?
Answer: -4.59%

Question: With O=Cc1ccc(N2CCC(C(=O)NCCc3cccc(Br)c3)CC2)cc1 as the compound, how does the inhibition [1] read?
Answer: 11.8%

Question: How did the inhibition [1] turn out when O=Cc1ccc(N2CCC(C(=O)N3CC4C[C@H]5CC3C[C@H](C4)C5)CC2)cc1 was run?
Answer: 14.5%

Question: For O=Cc1ccc(N2CCC(C(=O)Nc3ccccc3OCC(F)(F)F)CC2)cc1, which inhibition [1] is on record?
Answer: 13.4%

Question: For Cn1cc(CNC(=O)c2ccccc2[C@@H]2CCCCN2)cn1, which inhibition (Thailand/16681/1984, Concentration 49.5 uM, Number of replicates 2.0, Standard deviation 1.3250088302691205 %) is on record?
Answer: -2.36%

Question: And the inhibition (Thailand/16681/1984, Concentration 99.01 uM, Number of replicates 2.0, Standard deviation 0.6184423716804828 %)?
Answer: -1.37%

Question: And the inhibition (Thailand/16681/1984, Concentration 198.0 uM, Number of replicates 2.0, Standard deviation 0.12536703369097324 %)?
Answer: -0.243%

Question: With Cc1cn(-c2cc(NC(=O)C3CCN(c4ccc(C=O)cc4)CC3)cc(C(F)(F)F)c2)cn1 as the compound, how does the inhibition [1] read?
Answer: 12.1%

Question: O=Cc1ccc(N2CCC(C(=O)N3CCC(c4nc5ccccc5s4)CC3)CC2)cc1 was tested. Which inhibition [1] did it give?
Answer: 14.3%

Question: For Cn1cc(CNC(=O)c2ccccc2CN)cn1, which inhibition (Thailand/16681/1984, Concentration 49.5 uM, Number of replicates 2.0, Standard deviation 4.704758964680012 %) is on record?
Answer: -1.53%

Question: What about the inhibition (Thailand/16681/1984, Concentration 99.01 uM, Number of replicates 2.0, Standard deviation 3.3738585950449482 %) of the same compound?
Answer: -6.84%

Question: And the inhibition (Thailand/16681/1984, Concentration 198.0 uM, Number of replicates 2.0, Standard deviation 1.4794083306984744 %)?
Answer: -5.39%

Question: c1cnc2c(CN3CCC(c4c[nH]c5cccnc45)CC3)c[nH]c2c1 was tested. Which inhibition (Thailand/16681/1984, Concentration 49.5 uM, Number of replicates 2.0, Standard deviation 2.401783006640112 %) did it give?
Answer: -4.14%

Question: What about the inhibition (Thailand/16681/1984, Concentration 99.01 uM, Number of replicates 2.0, Standard deviation 2.691377880268528 %) of the same compound?
Answer: -3.47%

Question: What about the inhibition (Thailand/16681/1984, Concentration 198.0 uM, Number of replicates 2.0, Standard deviation 2.989922552884535 %) of the same compound?
Answer: -1.51%

Question: With O=Cc1ccc(N2CCC(C(=O)N[C@@H](Cc3ccccc3)c3ccccc3)CC2)cc1 as the compound, how does the inhibition [1] read?
Answer: 4.84%

Question: O=Cc1ccc(N2CCC(C(=O)NC[C@H]3COc4ccccc4O3)CC2)cc1 was tested. Which inhibition [1] did it give?
Answer: 15.5%

Question: Which inhibition [1] does the source give for C#CCN(Cc1ccccc1Cl)C(=O)C1CCN(c2ccc(C=O)cc2)CC1 here?
Answer: 14.7%

Question: Which inhibition (Thailand/16681/1984, Concentration 49.5 uM, Number of replicates 2.0, Standard deviation 0.5855266102241418 %) does the source give for CNC(=O)c1nc(Cl)ccc1NS(=O)(=O)c1ccc(Oc2ccccc2Cl)cc1 here?
Answer: 6.34%

Question: What about the inhibition (Thailand/16681/1984, Concentration 99.01 uM, Number of replicates 2.0, Standard deviation 0.14494638377684543 %) of the same compound?
Answer: 6.62%

Question: What about the inhibition (Thailand/16681/1984, Concentration 198.0 uM, Number of replicates 2.0, Standard deviation 0.056926230997118174 %) of the same compound?
Answer: 4.4%

Question: What does the source list for CNC(=O)c1cc(Br)cnc1NS(=O)(=O)c1ccc(Oc2ccccc2Cl)cc1?
Answer: inhibition (Thailand/16681/1984, Concentration 49.5 uM, Number of replicates 2.0, Standard deviation 0.1523274770628613 %): 20.5%; inhibition (Thailand/16681/1984, Concentration 99.01 uM, Number of replicates 2.0, Standard deviation 0.08785965758059779 %): 73.9%; inhibition (Thailand/16681/1984, Concentration 198.0 uM, Number of replicates 2.0, Standard deviation 0.12988512316778045 %): 87.2%

Question: What does the source list for CCc1ccc(NS(=O)(=O)c2ccc(Oc3ccccc3Cl)cc2)c(C(=O)NC)c1?
Answer: inhibition (Thailand/16681/1984, Concentration 49.5 uM, Number of replicates 2.0, Standard deviation 2.280534278494396 %): 20.1%; inhibition (Thailand/16681/1984, Concentration 99.01 uM, Number of replicates 2.0, Standard deviation 1.9533776277108892 %): 35.5%; inhibition (Thailand/16681/1984, Concentration 198.0 uM, Number of replicates 2.0, Standard deviation 2.0141203401343657 %): 57.1%

Question: CNC(=O)c1cncnc1NS(=O)(=O)c1ccc(Oc2ccccc2Cl)cc1 was tested. Which inhibition (Thailand/16681/1984, Concentration 49.5 uM, Number of replicates 2.0, Standard deviation 1.0127526920144583 %) did it give?
Answer: 5.46%

Question: And the inhibition (Thailand/16681/1984, Concentration 99.01 uM, Number of replicates 2.0, Standard deviation 1.3865274661736828 %)?
Answer: 5.75%

Question: What about the inhibition (Thailand/16681/1984, Concentration 198.0 uM, Number of replicates 2.0, Standard deviation 1.0625889801550739 %) of the same compound?
Answer: 3.56%

Question: Which results are given for CNC(=O)c1cc(C#N)ccc1NS(=O)(=O)c1ccc(Oc2ccccc2Cl)cc1?
Answer: inhibition (Thailand/16681/1984, Concentration 49.5 uM, Number of replicates 2.0, Standard deviation 0.4271842721165937 %): 49.4%; inhibition (Thailand/16681/1984, Concentration 99.01 uM, Number of replicates 2.0, Standard deviation 0.14972718509713318 %): 88.8%; inhibition (Thailand/16681/1984, Concentration 198.0 uM, Number of replicates 2.0, Standard deviation 0.1152868035427591 %): 94%

Question: Which inhibition (Thailand/16681/1984, Concentration 49.5 uM, Number of replicates 2.0, Standard deviation 1.11087224122176 %) does the source give for C[C@H]1COCCN1C(=O)c1cc(Cl)ccc1NS(=O)(=O)c1ccc(Oc2ccccc2Cl)cc1 here?
Answer: 42.6%

Question: And the inhibition (Thailand/16681/1984, Concentration 99.01 uM, Number of replicates 2.0, Standard deviation 0.41977451897359047 %)?
Answer: 79.8%

Question: What about the inhibition (Thailand/16681/1984, Concentration 198.0 uM, Number of replicates 2.0, Standard deviation 0.050716482924917095 %) of the same compound?
Answer: 92.9%
